Bioassay records: PubChem BioAssay, Bradner/Qi Labs at DFCI
Only a selection was taken, and hits are over-represented in it overall.
CBX7 inh = inhibitors of human CBX7 binding to H3K27me3 peptide; O95931; AlphaScreen His6-CBX7 / biotin-H3K27me3 peptide binding; hits give low values; normalised signal (fraction of DMSO) (concentration not given with the values); 1.1% of 66,000 active; AID 1224903; in the data active means normalised signal below about 0.5
Target sequence (O95931 whole entry, looked up): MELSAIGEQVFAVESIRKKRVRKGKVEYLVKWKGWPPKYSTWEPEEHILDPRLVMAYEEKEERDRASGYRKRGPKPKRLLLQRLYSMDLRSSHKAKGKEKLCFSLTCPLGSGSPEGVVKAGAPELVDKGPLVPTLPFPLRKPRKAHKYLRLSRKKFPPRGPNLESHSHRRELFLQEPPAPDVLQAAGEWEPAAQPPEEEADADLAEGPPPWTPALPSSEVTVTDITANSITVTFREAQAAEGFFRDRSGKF
* hit, by the source's call.

SMILES | CBX7 inh
CCOC(=O)c1[nH]c2c(c1CCC1CCCCC1)C(=O)CC(c1ccc(OC)cc1)C2 (stereo not drawn) | 0.8
Cc1ccccc1Nc1nc(-c2c(C)nc3ccccn23)cs1 | 0.88
Cc1ccc(C)c(N2C(=O)C3C4C=CC(C4=C4CCCC4)C3C2=O)c1 (stereo not drawn) | 1
COc1cccc(N2C(=O)CC(N3CCN(c4ccc(Cl)cc4)CC3)C2=O)c1 (stereo not drawn) | 1.2
c1ccc(C(c2ccccc2)N2CCN(CCCc3c[nH]c4ccccc34)CC2)cc1 | 0.5
Cc1ccc(NC(=O)C2CCC(CNS(=O)(=O)c3cccc4cccnc34)CC2)cc1 (stereo not drawn) | 0.97
O=C(Nc1ncc(Cc2ccccc2Cl)s1)c1cccc2ccccc12 | 0.9
COc1ccc(-c2nnc(NC(=O)c3ccc(S(=O)(=O)N4CC(C)CC(C)C4)cc3)o2)c(OC)c1 (stereo not drawn) | 0.97
COC(=O)c1c[nH]n2c(NC3CCCC3)c(-c3ccc(OC)cc3)nc12 | 0.11*
COc1ccccc1CNC(=O)Cn1ccc2ccccc2c1=O | 1.5
Cc1ccc(CCNC(=O)CSCc2nc(-c3ccccc3Cl)oc2C)cc1 | 0.69
O=C(Nc1cc(-c2nc3ccccc3s2)ccc1Cl)c1ncn[nH]1 | 0.85
CCOC(=O)C1CCCN(c2c(N3CCN(c4cccc(C)c4C)CC3)c(=O)c2=O)C1 (stereo not drawn) | 0.97
COC(=O)c1c[nH]n2c(NC3CCC(C)CC3)c(-c3ccc(C)cc3)nc12 (stereo not drawn) | 0.23*
Fc1ccc(-c2cc(-c3ccccc3)nc3ncnn23)cc1 | 1
COc1ccc(Nc2ncc(C(=O)Nc3cc(OC)ccc3OC)c3ccccc23)cc1 | 1
CCN(CCNC(=O)CN1C(=O)COc2ccccc21)c1ccccc1 | 0.99
Cc1ccc2cc(CCNC(=O)C3CC3)c(=O)[nH]c2c1C | 1.2
COc1ccc(-n2c3c(cc(C(=O)Nc4ccccc4Br)c2=O)C(=O)CC(C)(C)C3)cc1 | 1.1
CCCCCOc1ccc(C(=O)Nc2ccc3sc(C)nc3c2)cc1 | 1.3
COc1ccccc1-n1cnc2cc(NCc3ccc(Cl)cc3)ccc21 | 0.71
Cc1nc2ncnn2c(C)c1CCC(=O)N1CCN(c2ccccc2F)CC1 | 1.1
COc1ccc(-c2nnc(NC(=O)c3ccc(Cl)cc3)o2)cc1 | 0.55
Cc1ccc(Nc2nc(-c3ccc(-c4ccccc4)cc3)cs2)cc1Cl | 0.88
CCc1ccc(C2(c3ccc(CC)cc3)CC2C(=O)Nc2ccc(F)cc2)cc1 (stereo not drawn) | 1.2
SMILES | CBX7 inh
Cc1cc(C)cc(-n2ccnc2SCC(=O)Nc2cc(C)on2)c1 | 0.9
COc1ccc(CNc2ccc3c(c2)ncn3C)cc1OC | 1
COCc1nnc(NC(=O)c2ccc(S(=O)(=O)N(CC(C)C)CC(C)C)cc2)o1 | 0.081*
O=C(Nc1nnc(-c2ccc(Cl)s2)o1)c1ccc(S(=O)(=O)N2CCCC2)cc1 | 0.046*
O=C(Nc1nnc(-c2ccc(F)cc2)o1)c1ccc(S(=O)(=O)N2CCOCC2)cc1 | 0.0037*
CCN1C(=O)c2ccccc2Sc2ccc(C(=O)NCCN3CCCCCC3)cc21 | 1.1
Cc1[nH]c2ccc(OCc3ccccc3)cc2c1CCNC(=O)c1cccc(Br)c1 | 0.65
Cc1ccc(CNc2ccc3c(c2)ncn3C)cc1 | 0.65
COc1ccc(-c2nc(-c3ccccc3)c(-c3ccc(F)cc3)[nH]2)cc1OC | 0.38*
COc1ccc(N2CCN(c3oc(COc4ccc(Cl)cc4)nc3C#N)CC2)cc1 | 0.56
COc1ccc(-n2c(-c3ccc(C)cc3)cc3c2CC(C)(C)CC3=O)c(OC)c1 | 0.27*
Cc1[nH]c2ccc(-c3nnc(SCC(=O)O)n3-c3ccccc3)cc2c1C | 1.1
Cc1ccc(S(=O)(=O)c2nc(-c3ccccc3F)oc2N2CCCCC2)cc1 | 0.48*
COc1ccc(Nc2cc(C(=O)NCCN(Cc3ccccc3)C(C)C)c3ccccc3n2)cc1OC | 0.54
CCN(Cc1ccccc1)S(=O)(=O)c1ccc(C(=O)Nc2nnc(-c3ccc(OC)cc3)o2)cc1 | 1.2
OC(COc1ccc(Br)cc1)Cn1cnc2ccccc21 (stereo not drawn) | 0.59
CCN(CCNC(=O)c1cc(-c2cccnc2)nc2ccccc12)c1ccccc1 | 0.47*
FC(F)(F)c1cccc(N2CCN(c3ccc4nncn4n3)CC2)c1 | 1
CC(C)c1ccc(NC(=O)C2CCN(S(=O)(=O)c3cccs3)CC2)cc1 | 0.91
COc1ccc(CCC(=O)Nc2ccc(-c3noc(COc4ccccc4C)n3)cc2)cc1 | 1
